{"source": "the supplement of paper PMC8728848", "binders": {"B1": {"name": "Awp1 (Candida glabrata) (protein)", "chain": "MSLITIFAFLIKATLVLSLDILTPTTLTGDQTFNEDVSVVSSLTLNDGSQYLFNNLLQIAPSSASVTANALAAVSVFTFSLPPSSSLSNSGTLIISNSNTGPSTEQHIVITPNVMANTGTITLSLAHTNTDSSSTLIIDPVTFYNTGTINYESIGSETNDPSLTGNILSIGSSGRTLQNLGTINLNAANSYYLLGTITENSGSINVQKGFLYVNALDFIGNTINLSTTTALAFISPVSQVVRVRGVFFGNIIASVGSSGTFSYNTQTGILTVTTNGVYSYDIGCGYNPALMSGQQETLSFQGNPYDTFLVLVNQPIPSDLTCAAVSSSITPSSSVEPSSSVVPSSSVEPSSSVEPSSSVEPSSSVEPSSSVEPSSSVEPSSSVEPSSSVEPSSSVEPSSSVEPSSSVEPSSSVEPSSSVEPSSSVEPSSSVEPSSSVEPSSSVEPSSSVEPSSSVEPSSLIVPSSSVEPSSSVLPSSSVVPSSSVEPSTPPIPSSSVEPSSSVVPSSPAVPSSSVEPSTPPIPSSSVVSASVFDTSSTLPSSPSVPPSSVSPSTISTPSSSAAPSSFCPTCVSSGTPPAPSSSAIVPTSSAGGGNGGDNREPGAAGQPGAAGQPGAAGQPGAAGQPGAAGQPGAAGQPGAAGQPGAAGQPGAAGQPGAAGQPGAGFGVGSEQPTPGAGAGSGSADGNQSGTGSGTGNGQQGSGQAGSGQAGSGQEGSGQAGSGQAGSGQAGSGQAGSGQAGLDNTASGQSEGGQASAMDGDQSGRDGQSNSGSLLQPNAQQGTGSGTGSDIGADQASGESPGQIGDAQPGSGTDQSSGRHSLAAEARTSQSHSLAADARTRSTTRQTSVIAPDTAPGTASGTAPGTAPGTAVVTTFHGCGTVNHKGMINILLALALLVLL"}, "B2": {"name": "Eap (Staphylococcus aureus), A0A7L5PYT7 (protein)", "chain": "MKFKSLITTTLALGVLASTGANFNNNEAAAAAKPLDKSSSSLHHGYSKVHVPYAITVNGTSQNILSSLTFNKNQNISYKDLEDRVKSVLKSDRGISDIDLRLSKQAKYTVYFKNGTKKVIDLKAGIYTADLINTSEIKAININVDTKKQVEDKKKDKANYQVPYTITVNGTSQNILSNLTFNKNQNISYKDLEDKVKSVLESNRGITDVDLRLSKQAKYTVNFKNGTKKVIDLKSGIYTANLINSSDIKSININVDTKKHIENKAKRNYQVPYSINLNGTSTNILSNLSFSNKPWTNYKNLTSQIKSVLKHDRGISEQDLKYAKKAYYTVYFKNGGKRILQLNSKNYTANLVHAKDVKRIEITVKTGTKAKADRYVPYTIAVNGTSTPILSDLKFTGDPRVGYKDISKKVKSVLKHDRGIGERELKYAKKATYTVHFKNGTKKVININSNISQLNLLYVQDIKKIDIDVKTGTKAKADSYVPYTIAVNGTSTPILSKLKISNKQLISYKYLNDKVKSVLKSERGISDLDLKFAKQAKYTVYFKNGKKQVVNLKSDIFTPNLFSAKDIKKIDIDVKQYTKSKKNK"}}, "test_in_all_cases": "glycan array binding signal (z-score within array); higher = stronger binding", "details_in_all_cases": "glycan notation: IUPAC condensed, linker removed", "key": {"[1]": {"target": "Neu5Ac(a2-8)Neu5Ac(a2-3)Gal(b1-4)Glc", "how_it_was_run": "(§1)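 Glycan array binding is given as a within-array Z-score, which can be read as non-binding when negative. The arrays, 3228 of them, came from the Consortium for Functional Glycomics database and were retained only where the protein sequence was available. Z-scores were averaged across arrays of the same protein sequence at different concentrations or buffers and across linkers.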"}, "[2]": {"target": "Neu5Ac(a2-8)Neu5Ac(a2-3)Gal(b1-4)GlcNAc", "how_it_was_run": "as §1"}, "[3]": {"target": "Neu5Ac(a2-8)Neu5Ac(a2-8)Neu5Ac(a2-8)Neu5Ac(a2-3)[GalNAc(b1-4)]Gal(b1-4)Glc", "how_it_was_run": "as §1"}, "[4]": {"target": "Fuc(a1-2)Gal(b1-3)GalNAc(b1-3)Gal(a1-4)Gal(b1-4)Glc", "how_it_was_run": "as §1"}, "[5]": {"target": "Fuc(a1-2)Gal(b1-3)[Fuc(a1-4)]GlcNAc", "how_it_was_run": "as §1"}, "[6]": {"target": "Fuc(a1-2)[Gal(a1-3)]Gal(b1-3)GlcNAc(b1-2)Man(a1-3)[Fuc(a1-2)[Gal(a1-3)]Gal(b1-3)GlcNAc(b1-2)Man(a1-6)]Man(b1-4)GlcNAc(b1-4)GlcNAc", "how_it_was_run": "as §1"}, "[7]": {"target": "Fuc(a1-2)[GalNAc(a1-3)]Gal", "how_it_was_run": "as §1"}, "[8]": {"target": "Fuc(a1-2)[GalNAc(a1-3)]Gal(b1-4)GlcNAc(b1-3)Gal(b1-4)GlcNAc(b1-3)Gal(b1-4)GlcNAc", "how_it_was_run": "as §1"}, "[9]": {"target": "Fuc(a1-3)[Gal(b1-4)]GlcNAc(b1-4)Gal(b1-4)[Fuc(a1-3)]GlcNAc(b1-4)Gal(b1-4)[Fuc(a1-3)]GlcNAc", "how_it_was_run": "as §1"}, "[10]": {"target": "Fuc(a1-3)[Gal(b1-4)]GlcNAc6S", "how_it_was_run": "as §1"}, "[11]": {"target": "Fuc(a1-3)[Gal3S(b1-4)]GlcNAc6S", "how_it_was_run": "as §1"}, "[12]": {"target": "Fuc(a1-3)[Neu5Ac(a2-3)]Gal(b1-4)GlcNAc(b1-3)GalNAc", "how_it_was_run": "as §1"}, "[13]": {"target": "Gal(a1-3)Gal(b1-4)[Fuc(a1-3)]GlcNAc", "how_it_was_run": "as §1"}, "[14]": {"target": "Gal(a1-3)Gal(b1-4)[Fuc(a1-3)]GlcNAc(b1-2)Man(a1-3)[Gal(a1-3)Gal(b1-4)[Fuc(a1-3)]GlcNAc(b1-2)Man(a1-6)]Man(b1-4)GlcNAc(b1-4)GlcNAc", "how_it_was_run": "as §1"}, "[15]": {"target": "Gal(a1-4)Gal(b1-4)GlcNAc(b1-3)Gal(b1-4)Glc", "how_it_was_run": "as §1"}, "Gal(b1-3)GalNAc": {"target": "Gal(b1-3)GalNAc", "how_it_was_run": "as §1"}, "[16]": {"target": "Gal(b1-3)GalNAc(b1-4)Gal(b1-4)Glc", "how_it_was_run": "as §1"}, "[17]": {"target": "Gal(b1-4)GlcNAc(b1-2)Man(a1-6)Man(b1-4)GlcNAc(b1-4)GlcNAc", "how_it_was_run": "as §1"}, "[18]": {"target": "Gal(b1-4)GlcNAc(b1-3)Gal(b1-4)GlcNAc(b1-3)Gal(b1-4)GlcNAc", "how_it_was_run": "as §1"}, "Gal3S(b1-4)GlcNAc": {"target": "Gal3S(b1-4)GlcNAc", "how_it_was_run": "as §1"}, "Gal3S4S(b1-4)GlcNAc": {"target": "Gal3S4S(b1-4)GlcNAc", "how_it_was_run": "as §1"}, "GlcA(b1-6)Gal": {"target": "GlcA(b1-6)Gal", "how_it_was_run": "as §1"}, "[19]": {"target": "GlcNAc(a1-4)Gal(b1-4)GlcNAc(b1-3)Gal(b1-4)Glc", "how_it_was_run": "as §1"}, "[20]": {"target": "GlcNAc(a1-4)Gal(b1-4)GlcNAc(b1-3)Gal(b1-4)GlcNAc", "how_it_was_run": "as §1"}, "[21]": {"target": "GlcNAc(a1-4)Gal(b1-4)GlcNAc(b1-3)Gal(b1-4)[Fuc(a1-3)]GlcNAc(b1-3)Gal(b1-4)[Fuc(a1-3)]GlcNAc", "how_it_was_run": "as §1"}, "[22]": {"target": "GlcNAc(b1-4)GlcNAc(b1-4)GlcNAc(b1-4)GlcNAc(b1-4)GlcNAc(b1-4)GlcNAc", "how_it_was_run": "as §1"}, "[23]": {"target": "Man(a1-2)Man(a1-3)[Man(a1-6)]Man(a1-6)[Man(a1-2)Man(a1-3)]Man(b1-4)GlcNAc(b1-4)GlcNAc", "how_it_was_run": "as §1"}, "[24]": {"target": "Neu5Ac(a2-3)Gal(b1-4)[Fuc(a1-3)]GlcNAc", "how_it_was_run": "as §1"}, "[25]": {"target": "Neu5Ac(a2-3)Gal(b1-4)[Fuc(a1-3)]GlcNAc(b1-6)[Gal(b1-3)]GalNAc", "how_it_was_run": "as §1"}, "[26]": {"target": "Neu5Ac(a2-3)Gal(b1-4)[Fuc(a1-3)]GlcNAc(b1-6)[Neu5Ac(a2-3)Gal(b1-3)]GalNAc", "how_it_was_run": "as §1"}, "Neu5Ac(a2-3)GalNAc": {"target": "Neu5Ac(a2-3)GalNAc", "how_it_was_run": "as §1"}, "[27]": {"target": "Neu5Ac(a2-6)Gal(b1-4)GlcNAc6S", "how_it_was_run": "as §1"}, "[28]": {"target": "Neu5Ac(b2-6)Gal(b1-4)GlcNAc", "how_it_was_run": "as §1"}, "[29]": {"target": "Neu5Gc(a2-3)Gal(b1-3)GlcNAc", "how_it_was_run": "as §1"}}, "note": "About 410 targets per protein were measured; listed, in parts, are those with the strongest signals and a random draw of the rest."}
{"binder": "B1", "values": [{"measurement": "glycan array binding signal (z-score)", "setting": "[1]", "value": 0.225}, {"measurement": "glycan array binding signal (z-score)", "setting": "[2]", "value": -0.772}, {"measurement": "glycan array binding signal (z-score)", "setting": "[3]", "value": -1.71}]}
{"binder": "B2", "values": [{"measurement": "glycan array binding signal (z-score)", "setting": "[4]", "value": 0.012}, {"measurement": "glycan array binding signal (z-score)", "setting": "[5]", "value": -0.514}, {"measurement": "glycan array binding signal (z-score)", "setting": "[6]", "value": -0.498}, {"measurement": "glycan array binding signal (z-score)", "setting": "[7]", "value": -0.319}, {"measurement": "glycan array binding signal (z-score)", "setting": "[8]", "value": 3.63}, {"measurement": "glycan array binding signal (z-score)", "setting": "[9]", "value": -0.587}, {"measurement": "glycan array binding signal (z-score)", "setting": "[10]", "value": 1.35}, {"measurement": "glycan array binding signal (z-score)", "setting": "[11]", "value": 4.89}, {"measurement": "glycan array binding signal (z-score)", "setting": "[12]", "value": 3.33}, {"measurement": "glycan array binding signal (z-score)", "setting": "[13]", "value": -0.392}, {"measurement": "glycan array binding signal (z-score)", "setting": "[14]", "value": -0.414}, {"measurement": "glycan array binding signal (z-score)", "setting": "[15]", "value": -0.4}, {"measurement": "glycan array binding signal (z-score)", "setting": "Gal(b1-3)GalNAc", "value": -0.063}, {"measurement": "glycan array binding signal (z-score)", "setting": "[16]", "value": -0.183}, {"measurement": "glycan array binding signal (z-score)", "setting": "[17]", "value": -0.437}, {"measurement": "glycan array binding signal (z-score)", "setting": "[18]", "value": -0.513}, {"measurement": "glycan array binding signal (z-score)", "setting": "Gal3S(b1-4)GlcNAc", "value": -0.007}, {"measurement": "glycan array binding signal (z-score)", "setting": "Gal3S4S(b1-4)GlcNAc", "value": 1.97}, {"measurement": "glycan array binding signal (z-score)", "setting": "GlcA(b1-6)Gal", "value": -0.24}, {"measurement": "glycan array binding signal (z-score)", "setting": "[19]", "value": 4.14}, {"measurement": "glycan array binding signal (z-score)", "setting": "[20]", "value": 4.58}, {"measurement": "glycan array binding signal (z-score)", "setting": "[21]", "value": 8.99}, {"measurement": "glycan array binding signal (z-score)", "setting": "[22]", "value": -0.455}, {"measurement": "glycan array binding signal (z-score)", "setting": "[23]", "value": -0.331}, {"measurement": "glycan array binding signal (z-score)", "setting": "[24]", "value": -0.563}, {"measurement": "glycan array binding signal (z-score)", "setting": "[25]", "value": -0.08}, {"measurement": "glycan array binding signal (z-score)", "setting": "[26]", "value": -0.297}, {"measurement": "glycan array binding signal (z-score)", "setting": "Neu5Ac(a2-3)GalNAc", "value": -0.425}, {"measurement": "glycan array binding signal (z-score)", "setting": "[27]", "value": -0.392}, {"measurement": "glycan array binding signal (z-score)", "setting": "[28]", "value": -0.365}, {"measurement": "glycan array binding signal (z-score)", "setting": "[29]", "value": -0.196}]}
